The results in this text go back to PubChem BioAssay (NCATS).

Several values for one entry are separate records, joined by “and”; a condition that tells them apart may be missing. Equal values may be shown once. Records with an inconclusive call do not appear. Activity calls are given as the source filed them. Calls follow the shape of the dose curve; as a rule, active = well fitted inhibition curve with a large enough effect; inconclusive = small, poorly fitted or top-dose-only effect; inactive = flat fitted curve, though single readings scatter.
% is scaled to controls: 0 for no effect and ±100 for the full control effect.

This assay deals with KB-3-1. Put plainly: Cytotoxic Profiling of Annotated Libraries Using Quantitative High-Throughput Screening (AID 1296008). Also: nearly all actives have a fitted effect of over 60% in size. To be noted: Five cell lines viability, CellTiter-Glo ATP luminescence, 48-72 h; max response: active compounds read low. Summed up: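 Cells exposed to compounds for 48 or 72 hr at 37 degrees Celsius. Viability read as ATP-coupled luminescence with CellTiter-Glo after 10 min at room temperature.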
For orientation: In ATP-based viability assays light output follows the ATP content of the culture.
Regarding `O=c1[nH]c(=O)n(Cl)c(=O)n1Cl`, the max response is 7.09% (inactive).

As for `CN1CCCC(=C(c2cccs2)c2cccs2)C1`, the max response was -14.6% (inactive).

As to `O=C1CN=C(c2ccccc2)c2cc(Cl)ccc2N1CC1CC1`, the max response is 1.41% (inactive).

Turning to `C[C@@H](CO)NC(=O)[C@@H]1C=C2c3cccc4[nH]cc(c34)C[C@H]2N(C)C1`, the max response was 1.7% (inactive).

Regarding `NCC(O)c1cccc(O)c1` (stereo not given), the max response is 1.34% (inactive).

On to `C#CCN1CC(=O)N(COC(=O)C2C(C=C(C)C)C2(C)C)C1=O` (stereo not given), for which the max response was -3.38% (inactive).

Take `CCC1C(C)=NN=C(c2ccc(OC)c(OC)c2)c2cc(OC)c(OC)cc21` (stereo not given): the max response is 11.4% (inactive).

With `CCC(=O)O[C@]1(c2ccccc2)CCN(C)C[C@H]1C`, the max response was -2.12% (inactive).

On to `FC(F)OC(F)(F)C(F)Cl` (stereo not given), for which the max response is -1.37% (inactive).

`O=C1CCO1`: the max response was -17.3% (inactive).

On to `CC(C)(C)c1cc(O)ccc1O`, for which the max response was 3.78% (inactive) and 3.98% (inactive).

`S=C=S`: the max response is -1.39% (inactive).

As to `[O]=[Cr](=[O])([OH])[O][Cr](=[O])(=[O])[OH]`, the max response is -23.8% (inactive) and 6.69% (inactive).

Consider `CNC1(c2ccccc2Cl)CCCCC1=O` (stereo not given), for which the max response is 3.79% (inactive) and -7.59% (inactive).

For `O=P(O)(O)C(Cl)(Cl)P(=O)(O)O`, the max response is -7.13% (inactive).

For `F/C(COc1ccc2c(c1)[nH]c1ccccc12)=C1/CN2CCC1CC2`, the max response is -8.12% (inactive).

Consider `Cn1sc(Cl)cc1=O`, for which the max response is -13.7% (inactive).

Turning to `COc1ccc2c3c1O[C@H]1[C@@H](O)C=C[C@H]4[C@@H](C2)NCC[C@@]341`, the max response is 2.68% (inactive) and -3.7% (inactive).

Take `CCN(CC)C(=O)/C(Cl)=C(\C)OP(=O)(OC)OC`: the max response was -1.44% (inactive).

Regarding `C[C@H]1CC[C@@H]2[C@@H](C)[C@H]3[C@H](C[C@H]4[C@@H]5CC=C6CC(O[C@@H]7O[C@H](CO)[C@H](O)[C@H](O[C@@H]8O[C@H](CO)[C@@H](O)[C@H](O)[C@H]8O)[C@H]7O[C@H]7O[C@@H](C)[C@H](O)[C@@H](O)[C@H]7O)CC[C@]6(C)[C@H]5CC[C@]34C)N2C1` (stereo not given in full), the max response is 48.6% (inactive).
